# Laboratory results taken from article PMC8384837, “Expanding the binding specificity for RNA recognition by a PUF domain”.
# Biological target: PUM1 PUF domain R5-KFA (Homo sapiens, UniProt Q14671 828-1176, C1007K;R1008F;Q1011A)
# Assay: yeast three-hybrid, YBZ-1, SC-Leu-His + 0.5 mM 3-AT, 4 days
# Settings: tags: N-Gal4 AD-HA kept; label: inside an RPR1-promoter hybrid RNA with tandem MS2 sites; ssRNA
# Method in brief: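 Matching RNA elements and Pumilio-1 PUF domain libraries, randomized at the three base-contacting residues of every repeat, were co-expressed from a centromeric plasmid in strain YBZ-1 (LexA–MS2 coat fusion, HIS3 reporter). The repeat regions were PCR-amplified and Illumina-sequenced from cells grown four days on SC-Leu (input) or SC-Leu-His + 0.5 mM 3-AT (selection). The interaction score is the log change in variant frequency from input to selection. It is computed in log2, with a pseudocount of 1 for absent variants.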
# Chain of PUM1 PUF domain R5-KFA (Q14671 828-1176 C1007K/R1008F/Q1011A): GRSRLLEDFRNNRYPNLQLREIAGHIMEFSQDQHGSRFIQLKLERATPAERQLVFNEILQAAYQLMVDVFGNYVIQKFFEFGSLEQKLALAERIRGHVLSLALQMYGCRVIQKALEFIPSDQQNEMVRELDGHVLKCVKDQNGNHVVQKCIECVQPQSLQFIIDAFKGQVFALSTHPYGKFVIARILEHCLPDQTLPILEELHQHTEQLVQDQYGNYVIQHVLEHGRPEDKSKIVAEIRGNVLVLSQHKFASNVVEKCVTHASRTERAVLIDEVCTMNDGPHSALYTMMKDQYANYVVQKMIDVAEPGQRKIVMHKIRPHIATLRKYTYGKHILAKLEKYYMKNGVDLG
row,Sequence,binding signal
1,GGCUAGAACUAGUGGAUCCCCCGGCGCCCGGCGGCUCGAGCCCGGGUAAGUGUUAAUAGUCUGCAUGCCGCCGGGCGCCAUGCCUGCAGGUCGACUCUAGAAAACAUG,4.8 log2 enrichment (interaction score)
2,GGCUAGAACUAGUGGAUCCCCCGGCGCCCGGCGGCUCGAGCCCGGGUAAGUGUCAAUAGUCUGCAUGCCGCCGGGCGCCAUGCCUGCAGGUCGACUCUAGAAAACAUG,4.46 log2 enrichment (interaction score)
3,GGCUAGAACUAGUGGAUCCCCCGGCGCCCGGCGGCUCGAGCCCGGGUAAGUGUAAAUAGUCUGCAUGCCGCCGGGCGCCAUGCCUGCAGGUCGACUCUAGAAAACAUG,4.26 log2 enrichment (interaction score)
